Assay [1] in a line: E. coli DRC41 culture turbidity changes, primary screen, E. coli filamentation inducer project, strain DRC41, OD650, 48 h (AID 1152).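 Further: E. coli MC1000 strain DRC41 lacking acrAB efflux pump and sulA.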 The following applies: E. coli DRC41 (acrAB sulA), higher = more signal, called active from +8 up or from −8 down.
Assay [2] in a line: small-molecule binders of probe aLefty1, primary screen, biochemical, small-molecule microarray, 635/667 nm fluorescence (AID 1153).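 Further: score merges spot fluorescence with signal-to-noise ratio from the scanned slide images.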 The following applies: higher = more signal.
Assay [3] in a line: PSAC antagonists in infected red cells, primary screen, cell-based, P. falciparum Indochina, OD700, 1 h (AID 1154). Conditions: P. falciparum Indochina infected RBC osmotic lysis, higher = more signal, called active from +8 up or from −8 down.
A short description of assay [4]: PSAC antagonists in infected red cells, primary screen, cell-based, P. falciparum Indochina, OD700, 2 h (AID 1155).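 Further: lysis reports solute entry through the parasite surface anion channel PSAC; channel blockers reduce lysis of infected cells.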 Conditions: P. falciparum Indochina infected erythrocytes, osmotic lysis OD700; higher = more signal, called active from +8 up or from −8 down.
A short description of assay [5]: osmotic lysis modulators in infected erythrocytes, primary screen, PSAC antagonist project, cell-based, P. falciparum Indochina, OD700, 3 h (AID 1156). Conditions: higher = more signal, called active from +8 up or from −8 down.
Assay [6] is described as follows: PSAC antagonists in infected red cells, primary screen, cell-based, P. falciparum Indochina, OD700, 18 h (AID 1157). The following applies: P. falciparum Indochina infected erythrocytes, osmotic lysis OD700, 18 h; higher = more signal, called active from +8 up or from −8 down.
Assay [7] can be described thus: modulators of S6 phosphorylation in cells, primary screen, cell-based, A549, cytoblot, luminescence, serum-stimulated (AID 1158).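 Further: serum-stimulated A549 lung adenocarcinoma cells; signal is phosphorylated S6 detected by cytoblot immunostaining with HRP secondary.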 The following applies: A549 phospho-S6 cytoblot, 5 h, higher = more signal.
The target in assay [8] is NADPH oxidase 2 (Homo sapiens) (UniProt P04839). Description: NOX2-dependent H2O2 signal modulators, primary screen, NOX inhibitor project, cell-based, HEK293-NOX2, PMA-stimulated, Amplex Red fluorescence (AID 1159). Further: test concentration not given here. Conditions: 45 min, higher = more signal, called active from +8 up or from −8 down.
Assay [9] addresses NADPH oxidase 4 (Homo sapiens) (UniProt Q9NPH5). Description: NOX4-dependent H2O2 signal modulators, primary screen, NOX inhibitor project, cell-based, HEK293-NOX4, tetracycline-induced, Amplex Red fluorescence (AID 1160). Conditions: 45 min, higher = more signal, called active from +8 up or from −8 down.
The target of assay [10] is NADPH oxidase 5 (Homo sapiens) (UniProt Q96PH1). Description: NOX5-dependent H2O2 signal modulators, primary screen, NOX inhibitor project, cell-based, HEK293-NOX5, Amplex Red fluorescence (AID 1161). Conditions: HEK293-NOX5, ionomycin, 45 min, higher = more signal.
The nature of assay [11]: A549 cell viability effects, profiling panel, calcein-AM fluorescence, 48 h, basal (AID 1162). Further: test concentration not given here. Conditions: higher = more signal.
A short description of assay [12]: adipocyte viability effects, profiling panel, cell-based, 3T3-L1 adipocytes, calcein-AM fluorescence, 48 h, basal (AID 1163). Further: test concentration not given here. The following applies: 3T3-L1 adipocytes viability, higher = more signal.
The nature of assay [13]: HepG2 cell viability effects, profiling panel, calcein-AM fluorescence, 48 h, basal (AID 1164). Further: test concentration not given here. Conditions: higher = more signal.
Assay [14] is described as follows: MM1S cell viability effects, profiling panel, calcein-AM fluorescence, 48 h, basal (AID 1165).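 Further: viability of MM1S multiple myeloma cells under basal unstimulated conditions; test concentration not given here.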 Conditions: higher = more signal.
Assay [15] in a line: basal RPMI8226 viability, no added stimulus, profiling panel, cell-based, calcein-AM fluorescence, 48 h, PK04 Diversity Set (AID 1166).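 Further: cells grown under basal conditions without added stimulus; test concentration not given here.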 The following applies: RPMI8226 myeloma viability, higher = more signal.
Assay [16] is described as follows: basal HepG2 mitochondrial membrane potential changes, profiling panel, cell-based, JC-1 fluorescence, 24 h, 100 nL compound (AID 1167). Further: test concentration not given here. The following applies: higher = more signal.
A short description of assay [17]: basal 3T3-L1 adipocyte mitochondrial potential changes, profiling panel, cell-based, JC-1 fluorescence, 3T3-L1 adipocytes, 24 h, 100 nL compound (AID 1168). Further: test concentration not given here. The following applies: JC-1 mitochondrial fluorescence, higher = more signal, called active from +8 up or from −8 down.
Assay [18] can be described thus: basal RPMI8226 mitochondrial membrane potential changes, profiling panel, cell-based, JC-1 fluorescence, 24 h, 100 nL compound (AID 1169). Further: test concentration not given here. Conditions: RPMI8226 myeloma, JC-1 mitochondrial potential fluorescence, higher = more signal.
Assay [19] is described as follows: basal MM1S mitochondrial membrane potential changes, profiling panel, cell-based, JC-1 fluorescence, 24 h, 100 nL compound (AID 1170). Further: test concentration not given here. The following applies: higher = more signal.
Assay [20] is described as follows: A549 lung cancer cell viability effects, profiling panel, resazurin fluorescence, 24 h, PK04 Diversity Set (AID 1171). Further: test concentration not given here. The following applies: higher = more signal, called active from +8 up or from −8 down. Background: Resazurin is reduced to fluorescent resorufin, in cell work by metabolically active cells.

Molecules are shown by their SMILES. Active and inactive are the calls of the source.

Chain of NADPH oxidase 2 (Homo sapiens) (P04839 whole entry, looked up): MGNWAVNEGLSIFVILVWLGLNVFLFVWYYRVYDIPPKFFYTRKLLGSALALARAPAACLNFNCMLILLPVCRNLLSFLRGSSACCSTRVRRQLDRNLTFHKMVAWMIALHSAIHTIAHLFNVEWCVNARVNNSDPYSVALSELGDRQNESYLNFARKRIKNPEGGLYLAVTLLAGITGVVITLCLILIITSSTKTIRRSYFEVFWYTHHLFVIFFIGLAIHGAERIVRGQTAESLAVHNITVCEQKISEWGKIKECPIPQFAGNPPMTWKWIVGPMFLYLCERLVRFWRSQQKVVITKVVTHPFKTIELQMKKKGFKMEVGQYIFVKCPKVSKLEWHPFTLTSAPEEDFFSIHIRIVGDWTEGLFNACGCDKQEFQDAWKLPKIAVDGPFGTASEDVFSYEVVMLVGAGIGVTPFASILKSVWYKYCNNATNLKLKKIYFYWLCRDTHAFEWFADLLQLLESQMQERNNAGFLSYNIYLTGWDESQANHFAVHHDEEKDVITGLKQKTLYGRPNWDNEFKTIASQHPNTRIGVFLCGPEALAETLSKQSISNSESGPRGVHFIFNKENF
Chain of NADPH oxidase 4 (Homo sapiens) (Q9NPH5 whole entry, looked up): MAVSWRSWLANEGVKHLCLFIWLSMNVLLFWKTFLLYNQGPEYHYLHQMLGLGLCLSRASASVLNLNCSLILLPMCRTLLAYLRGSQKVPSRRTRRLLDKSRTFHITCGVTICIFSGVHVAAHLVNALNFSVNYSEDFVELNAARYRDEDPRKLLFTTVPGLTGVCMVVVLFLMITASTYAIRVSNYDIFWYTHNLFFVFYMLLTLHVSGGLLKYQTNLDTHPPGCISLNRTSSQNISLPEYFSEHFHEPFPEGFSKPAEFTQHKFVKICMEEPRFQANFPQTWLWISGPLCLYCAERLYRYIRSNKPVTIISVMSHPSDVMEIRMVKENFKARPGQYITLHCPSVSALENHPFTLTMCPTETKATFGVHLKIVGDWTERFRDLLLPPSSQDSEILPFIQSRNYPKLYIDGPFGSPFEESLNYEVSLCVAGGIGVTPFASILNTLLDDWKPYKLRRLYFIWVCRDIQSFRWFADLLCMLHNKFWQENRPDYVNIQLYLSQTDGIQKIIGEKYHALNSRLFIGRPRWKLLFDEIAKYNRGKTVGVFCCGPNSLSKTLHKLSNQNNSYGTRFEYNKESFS
Chain of NADPH oxidase 5 (Homo sapiens) (Q96PH1 whole entry, looked up): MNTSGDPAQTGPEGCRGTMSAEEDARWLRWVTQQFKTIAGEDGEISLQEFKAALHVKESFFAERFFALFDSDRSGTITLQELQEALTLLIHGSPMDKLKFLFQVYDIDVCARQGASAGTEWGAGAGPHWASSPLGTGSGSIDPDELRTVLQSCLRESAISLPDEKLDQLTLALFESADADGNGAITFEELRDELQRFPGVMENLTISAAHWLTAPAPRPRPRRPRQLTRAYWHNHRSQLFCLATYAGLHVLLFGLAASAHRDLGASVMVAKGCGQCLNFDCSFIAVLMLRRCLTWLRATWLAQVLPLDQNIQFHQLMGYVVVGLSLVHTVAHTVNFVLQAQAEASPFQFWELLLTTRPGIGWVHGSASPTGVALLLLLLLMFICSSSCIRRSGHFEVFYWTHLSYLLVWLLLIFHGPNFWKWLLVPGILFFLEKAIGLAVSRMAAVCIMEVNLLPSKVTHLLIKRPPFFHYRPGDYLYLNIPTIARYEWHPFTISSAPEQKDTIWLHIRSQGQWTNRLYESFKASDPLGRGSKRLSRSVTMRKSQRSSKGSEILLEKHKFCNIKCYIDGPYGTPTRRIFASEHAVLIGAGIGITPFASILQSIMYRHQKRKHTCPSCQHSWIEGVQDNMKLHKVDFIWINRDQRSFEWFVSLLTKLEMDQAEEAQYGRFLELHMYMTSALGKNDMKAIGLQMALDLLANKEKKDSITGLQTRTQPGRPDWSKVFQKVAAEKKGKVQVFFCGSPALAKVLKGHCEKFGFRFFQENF

As to `NC(=O)N1C(=O)C2C(C1=O)C1C=C(CCCO)C2C(c2ccc(CN3CCCC3)cc2)N1Cc1cccc(OC(F)(F)F)c1` (stereo not given), the z-score in [1] is -0.267 (inactive); in [3], 1.86 (inactive); in assay [4], 0.63 (inactive); in assay [5], 0.0703 (inactive); in assay [6], 0.208 (inactive); in assay [7] it was -0.267. For the same molecule, the z-score in [8] was -1.4 (inactive); in [9] it was -0.76 (inactive); in [10], -1.04; in assay [11], 0.0272; in assay [12] it was -0.0602; in assay [13], -0.215. In addition, the z-score was -3.34 in assay [14]; -0.614 in assay [15]; 0.221 in [16]; -0.348 (inactive) in assay [17]; 0.708 in assay [18]; -0.275 in [19]. Besides, the z-score in assay [20] was 0.657 (inactive). Moreover, in assay [2], the composite z-score was -0.101.
With `COC(=O)[C@@]1(CCC(=O)OC(C)(C)C)N=C(c2ccc(OCCCO)cc2)O[C@H]1c1ccccc1CN=[N+]=[N-]`, the z-score in [1] was -0.0301 (inactive); in assay [3], 21.3 (active); in assay [4], 6.25 (inactive); in [5], 0.765 (inactive); in assay [6], 1.4 (inactive); in assay [7] it was -0.184. Also, the z-score in assay [8] is -1.47 (inactive); in [9] it was -0.475 (inactive); in assay [10], -0.802; in [11], -1.06; in assay [12], -1.3; in assay [13], -2.51. The z-score in assay [14] is -3.2; in [15] it was -3.95; in assay [16], -1.7; in assay [17] it was -0.472 (inactive); in assay [18], -1.12; in assay [19], -1.73. Also, the z-score in assay [20] was -0.227 (inactive). In addition, the composite z-score in assay [2] was determined as 0.437.
Regarding `COc1ccc(CCNC(=O)[C@@]2(C)c3ccccc3C(=O)N(Cc3cc(C(F)(F)F)cc(C(F)(F)F)c3)[C@H]2c2ccc(CO)cc2)cc1`, the z-score in [1] is 1.28 (inactive); in assay [3], 8.19 (active); in [4], 0.566 (inactive); in assay [5], 1.85 (inactive); in assay [6] it was -0.388 (inactive); in assay [7], 2.76. In addition, the z-score in assay [8] is -3.19 (inactive); in assay [9] it was -1.7 (inactive); in [10] it was -2.75; in [11] it was 0.0571; in assay [12], 1.28; in [13], -0.23. The z-score was -2.16 in assay [14]; -3.99 in [15]; 1.11 in [16]; -0.299 (inactive) in assay [17]; -0.428 in assay [18]; 0.783 in assay [19]. For the same molecule, the z-score in assay [20] was 0.616 (inactive). For the same molecule, in assay [2], the composite z-score is -0.216.
Turning to `CCOC(=O)C1=C[C@@H](C(C)(C)C)N(S(=O)(=O)c2ccc(C)cc2)[C@H]1c1ccccc1Cl`, the z-score was -1.29 (inactive) in [1]; -0.747 (inactive) in [3]; 0.627 (inactive) in assay [4]; -0.775 (inactive) in assay [5]; 0.193 (inactive) in assay [6]; -0.535 in assay [7]. The z-score was -1.54 (inactive) in assay [8]; -0.44 (inactive) in assay [9]; 0.1 in assay [10]; -0.917 in assay [11]; -1.16 in assay [12]; -1.81 in [13]. The z-score in assay [14] was -0.991; in assay [15], -1.2; in assay [16], 3.95; in [17], 0.147 (inactive); in [18] it was -0.822; in assay [19], -0.863. Moreover, in [20], the z-score was 0.772 (inactive). The composite z-score in [2] was 0.208.
On to `O=C(NCC(F)(F)F)[C@@H]1c2ccccc2C(=O)N(CC23CC4CC(CC(C4)C2)C3)[C@H]1c1ccc(CO)cc1`, for which the z-score in assay [1] is 1.17 (inactive); in assay [3], 0.75 (inactive); in assay [4], -0.399 (inactive); in assay [5] it was -0.2 (inactive); in assay [6], -0.264 (inactive); in assay [7], 3.83. Moreover, the z-score in [8] is 0.49 (inactive); in [9], -0.0154 (inactive); in assay [10], 0.19; in [11], 1.5; in assay [12] it was 1.27; in assay [13] it was 2.14. The z-score in [14] was -0.347; in assay [15] it was 0.777; in [16], 1.08; in assay [17] it was -0.154 (inactive); in [18], 0.417; in assay [19], -0.457. For the same molecule, in [20], the z-score was 0.637 (inactive). Besides, the composite z-score in assay [2] was 0.0585.
On to `CC(C)C[C@@H]1NC(=O)[C@@]23C(=O)N[C@@H](Cc4ccccc4)C2[C@H](C)[C@@]2(C)O[C@H]2C3/C=C/C/C=C\CNC(=O)[C@@H](CC(C)C)NC1=O` (stereo not given in full), for which the z-score in assay [1] is -0.664 (inactive); in assay [3], 1.44 (inactive); in assay [4], -0.172 (inactive); in assay [5] it was 0.0094 (inactive); in [6], -0.0134 (inactive); in assay [7], 0.0885. The z-score in assay [8] was 0.063 (inactive); in assay [9], 0.41 (inactive); in assay [10], -3.22; in assay [11], 0.939; in assay [12], 0.703; in assay [13] it was -0.293. The z-score is -0.549 in assay [14]; -0.361 in assay [15]; -0.046 in assay [16]; -0.618 (inactive) in assay [17]; -0.955 in [18]; 1.28 in assay [19]. Also, the z-score in assay [20] is 1.31 (inactive). Further, in assay [2], the composite z-score is 0.0774.
